In the library only some 7.8% were active in any assay of this set; here they are far more common.
MARV entry inh = qHTS for inhibitors of binding or entry into cells for Marburg Virus; Marburg virus pseudotyped entry inhibition, cell reporter; Potency, µM (top dose mostly 37.8 µM), inactives show at the top dose activity change, negative = inhibition, most hits filed as inhibitors; AID 540276, 2011; 1.8% of 300,000 active; calls by dose curve; tested in HEK293 cells; also: potency is read from the fitted curve at half-maximal effect
HCMV antiviral = qHTS Assay for inhibitors of the human cytomegalovirus (HCMV); HFF cells, HCMV-luciferase reporter, 72 h; stronger effect = lower value; activity change, negative = inhibition, % at 57.5 µM; 4.5% of 410,000 active; AID 1259415, 2018; in the data active = activity change below about -60%; inconclusive = no clear call, values can overlap the other calls; inactive = above about -39%
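Luciferase read-out from HCMV-luciferase-infected HFFs (MOI 1 PFU/cell) 72 h post infection at 37C; compounds added after 16 h cell attachment; activity normalized between buffer-only basal and Salinomycin (10uM) inhibitor controls.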
HCV inh = qHTS Assay for Inhibitors of Hepatitis C Virus (HCV) | Huh7.5.1 HCVcc-Cre infection, luciferase reporter, 44 h | Potency, µM (top dose mostly 41.8 µM), for the others: at the top dose activity change, negative = inhibition, most hits filed as inhibitors | 3.4% of 340,000 active | AID 651820, 2012; active = well fitted inhibition curve with a large enough effect; inconclusive = small, poorly fitted or top-dose-only effect, or another doubt; inactive = no such curve, though single readings can be large or run the other way; also: potency is read from the fitted curve at half-maximal effect
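Cells (1,000/well) were plated 4 h before compound, then infected with HCVcc-Cre virus (~0.5 moi). After 44 h further culture, infection was read as luciferase luminescence following a 15 min substrate incubation at room temperature.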
VACV mCherry inh = qHTS for Stage-Specific Inhibitors of Vaccinia Orthopoxvirus: mCherry Reporter Primary qHTS | 0.63% of 310,000 active | Vaccinia virus mCherry reporter infection, fluorescence | Potency, µM (doses to about 36.5 µM), without a hit: top-dose activity change, negative = inhibition, usual class: inhibitors | AID 720579, 2013; calls by dose curve; tested in A549 cells; also: potency is read from the fitted curve at half-maximal effect; nearly all actives have a fitted effect of over 35% in size
Lassa entry inh = qHTS for Inhibitors of binding or entry into cells for Lassa Virus; 1.2% of 300,000 active; Potency, µM (titrated, usually from 37.9 µM), for the others: top-dose activity change, negative = inhibition, hits mostly inhibitors; Lassa virus pseudotype entry inhibition, cell reporter; calls by dose curve; tested in HEK293 cells; also: potency is read from the fitted curve at half-maximal effect; nearly all actives have a fitted effect of over 50% in size
VACV Venus inh = qHTS for Stage-Specific Inhibitors of Vaccinia Orthopoxvirus: Venus Reporter Primary qHTS; Vaccinia virus Venus reporter expression, fluorescence; 0.46% of 330,000 active; Potency, µM (series often up to 36.5 µM), for inactives: top-dose activity change, negative = inhibition, usual class: inhibitors; calls by dose curve; tested in A549 cells; also: potency is read from the fitted curve at half-maximal effect; nearly all actives have a fitted effect of over 30% in size
* hit, by the source's call; i = inactive; ? = inconclusive; . = not tested or not shown; [ ] = dose if it differs, or a comment. % is scaled to controls: 0 for no effect and ±100 for the full control effect.

SMILES	MARV entry inh	HCMV antiviral	HCV inh	VACV mCherry inh	Lassa entry inh	VACV Venus inh
COc1ccc(-c2noc(-c3ccco3)n2)cc1OC	-20%	130	11µM*	i	?	-14%
CCCOc1ccc(N2C(=O)CC(NCc3cccs3)C2=O)cc1 (configuration not stated)	0%	11	9%	.	-5%	11µM*
O=C(Nc1ccc2nc3n(c(=O)c2c1)CCCC3)c1cc([N+](=O)[O-])ccc1F	7.1µM*	.	?	-20%	3.3µM*	-24%
CC(=O)c1cccc(NC(=O)C(=O)Nc2cccc3ccccc23)c1	?	-60*	-15%	-8%	-28%	-9%
Cc1ccc(NC(=O)c2sc3ccccc3c2Cl)nc1	?	15	-14%	-15%	5.8µM*	-11%
O=C(CN1CCSC1=O)N1CCN(S(=O)(=O)c2ccccc2)CC1	.	6	17%	.	.	.
CCCNC(=O)Cn1cccc1C(=O)c1ccccc1	10%	-21	18%	-8%	28%	0%
COc1ccc(C(=O)Nc2ccc(N3CCCCCC3)cc2)cc1S(=O)(=O)N1CCOCC1	.	-86*	8.9µM*	.	.	.
C=Cc1ccc(Cn2c(C(=O)O)c(CNCc3ccc(F)cc3)c3ccc(C)cc32)cc1	.	-91*	.	?	?	?
O=C(N/N=C/C(Br)=C/c1ccccc1)c1cnccn1	?	-61*	-8%	-21%	?	-25%
O=C(CN(c1ccc(Cl)cc1)S(=O)(=O)c1ccc(Cl)c([N+](=O)[O-])c1)NCCc1ccccc1	?	37	11µM*	-12%	-2%	3%
Cn1cc(C(=O)CCl)c2ccccc21	16µM*	-98*	7.9µM*	.	?	.
COc1ccc(-c2noc(CCC(=O)NCCCN3CCN(c4ccccc4F)CC3)n2)cc1	.	-67*	?	.	.	.
CC(C)(C)c1ccc(-c2nc(NCc3cccnc3)c3ccccc3n2)cc1	?	-72*	11µM*	-15%	?	-17%
COc1cccc(C(=O)NC(C)c2nnc3n2CCN(CC=C(C)C)CC3)c1 (configuration not stated)	.	.	.	-4%	.	-17%
CC1CC(C)CN(C(=O)c2ccc(S(=O)(=O)N3CC(C)CC(C)C3)cc2)C1 (configuration not stated)	?	-65*	-16%	-18%	?	-5%
CCC1(c2ccc(F)cc2)NC(=O)N(CC(=O)Nc2cccc(S(=O)(=O)N3CCCCC3)c2)C1=O (configuration not stated)	?	-39	10µM*	-21%	-10%	-24%
Cc1cc2c(cc3c(SCC(=O)Nc4cccc(Cl)c4C)nnc(C)n32)o1	.	2	.	-6%	18%[46.1 µM]	-11%
COc1cccc(NC(=O)C2CCN(S(C)(=O)=O)CC2)c1	3%	40	-2%	i	0%	-7%
CO[C@H]1[C@H](NC(=O)c2ccco2)c2ccccc2C12CCN(Cc1cnn(-c3ccccc3)c1)CC2	.	.	.	-24%	.	-17%
O=C(Nc1ccccc1)c1cnc(N2CCN(Cc3cccc(C(F)(F)F)c3)C2=O)o1	.	59	.	.	.	.
Cc1ccc(C)c(Nc2nc3nonc3nc2Nc2cccc(C)c2C)c1	?	-101*	.	-14%	?	?
COc1cc(OC)cc(-c2cc3nc(C)c(CCC(=O)NC(C)CCc4ccco4)c(C)n3n2)c1 (configuration not stated)	?	14	?	.	10%	.
CCOc1ccc(CCNC(=O)c2cc3c(s2)-c2ccccc2OC3)cc1OCC	?	?	.	-9%	.	3%
CN(Cc1ccc(Cl)cc1)C(=O)c1ccc(S(=O)(=O)NCc2ccco2)cc1	.	-37	-27%	.	.	.
SMILES	MARV entry inh	HCMV antiviral	HCV inh	VACV mCherry inh	Lassa entry inh	VACV Venus inh
COc1cccc(CN(C)C(=O)c2cnn(-c3ncc4c(n3)-c3ccccc3CCC4)c2C)c1	.	.	.	?	.	-28%
Cc1ccc(C(=O)N/N=C/c2nc3ccccc3n2C)cc1	-22%	-66*	?	-18%	?	-26%
C=CCn1c(N)c(C(=O)NCC2CCCO2)sc1=S (configuration not stated)	-2%	-62*	1%	-17%	18%	-14%
CCNC(=O)NC1c2ccccc2CSc2ccccc21 (configuration not stated)	?	-12	9%	i	-22%[46.1 µM]	-12%
CCOc1ccc(Nc2oc(-c3ccc(Cl)cc3)nc2C#N)cc1	7.3µM*	74	?	?	16µM*	?
CCC(C)n1c(=O)c2sccc2n2c(CCCC(=O)NCc3ccccc3Cl)nnc12 (configuration not stated)	.	-26	.	-5%	22%[46.1 µM]	-10%
Cc1ncc2c(c1CNC(=O)c1ccc3c(c1)OCO3)CCN(C(=O)c1cn3ccccc3n1)C2	.	.	.	-10%	.	5%
CCOC(=O)c1sc(NC(=O)c2cc(-c3ccc(C)cc3)nc3ccccc23)c(C#N)c1C	18%	-103*	12%	-16%	5%	-12%
CCOc1cc(S(=O)(=O)N(CC)CC)ccc1F	3%	23	4%	.	-1%	.
Cc1cc(C)cc(NC(=O)c2sc3nc4n(c(=O)c3c2C)N=C(c2ccc(F)cc2)CS4)c1	.	3	.	-8%	21%[46.1 µM]	-6%
Cc1cc(C)c(CN2CCC3(CCC(CNC(=O)c4ccn(C)n4)O3)CC2)cc1C (configuration not stated)	.	.	.	i	.	0%
CC(C)=N/N=c1\scc(C)n1Cc1ccco1	5%[46.1 µM]	45	3%	-2%	-2%	2%
CC(=O)c1cn(C(=O)c2ccc(Cl)cc2)c2ccccc12	9%[46.1 µM]	-67*	-8%	-8%	11%[46.1 µM]	-14%
CCCn1c(SCc2nc(N)nc(N3CCCCC3)n2)nc2c1c(=O)n(C)c(=O)n2C	-9%[46.1 µM]	48	5%	i	-6%[46.1 µM]	-1%
COCCNC(=O)c1cn(C2CCN(C3CCCC3)CC2)nn1	.	.	.	-6%	.	4%
COc1ccccc1CNC(=O)CN1C(=O)CCc2cc(S(=O)(=O)N3CCOCC3)ccc21	.	3	.	-4%	?	2%
Cc1ccnc(SC2CC(=O)N(c3ccc(Cl)cc3)C2=O)n1 (configuration not stated)	.	0	7%	.	.	.
O=C(Nc1cccc(Cl)c1)c1csc(C(O)c2cccc(C(F)(F)F)c2)n1 (configuration not stated)	.	21	.	.	.	.
